# Reference: PubChem BioAssay AID624416 (The Scripps Research Institute Molecular Screening Center, 2012)
# Hit rate of the full screen: of about 360,000 compounds, about 1,500 (0.42%) were called active. Shown is part of a subset that was picked to be rich in actives. Unmarked numbers belong to inactive results. Cut-off read from the data, not from the text of the source: active = inhibition above about 8.5%; inactive = the rest.
# Tested on: HIV-1 gp120 / PG9 antibody interaction
# Assay: binders of HIV-1 gp120 antibody PG9, primary screen, biochemical, TR-FRET (AID 624416)
# Settings: TR-FRET gp120-PG9 antibody binding; at 6.7 µM; stronger effect = higher value
row,Compound,inhibition
1,COc1ccc(Cl)cc1NC(=O)Cn1nc(-c2ccc(C)cc2)n(C)c1=S,11% (active)
2,O=C(CN1CCCSc2ccccc21)N1CCN(S(=O)(=O)c2cccc(F)c2)CC1,-0.88%
3,O=C(C1=C(O)C(=O)N(Cc2ccccc2)C1c1ccco1)c1ccco1 (configuration not stated),17.9% (active)
4,CC(C)C(=O)Nc1cccc(NC(=O)c2ccc([N+](=O)[O-])cc2Cl)c1,-0.82%
5,Cc1nc(N2CCN(c3ccccn3)CC2)c2c(C)c(C(=O)Nc3ccc(F)c(Cl)c3)sc2n1,-0.31%
6,Cc1nc2nc(SCC(=O)Nc3cccc(F)c3)[nH]c2cc1Br,-0.51%
7,CCOC(=O)c1c(C)[nH]c(C(=O)COc2ccc3c(c2)OCO3)c1C,3.13%
8,COC(=O)c1c(-c2ccc(OC)cc2)c2c(c3c4ccccc4n(S(=O)(=O)c4ccc(C)cc4)c13)C(=O)N(C)C2,0.17%
9,Cc1cc(Nc2cccc(C)c2C)n2ncnc2n1,0.14%
10,CC(C)[C@@H](C)/C=C/[C@@H](C)[C@H]1CC[C@@H]2[C@]1(C)CCC1[C@]23C=C[C@]2(C[C@@H](O)CC[C@]12C)N(c1ccc([N+](=O)[O-])cn1)O3 (some centres not stated),-1.14%
11,COc1cccc(-c2ccc(C#N)c(SCC(=O)NCCc3ccc(Cl)cc3)n2)c1,14.1% (active)
12,CCCOc1ccc(C2C(C(=O)c3ccc(C)o3)=C(O)C(=O)N2CCCn2ccnc2)cc1 (configuration not stated),54.6% (active)
13,O=C(OCc1ccccc1F)c1ccc2c(c1)OCCO2,-1.71%
14,COC(=O)C1=C(C)N(Cc2ccc(F)cc2)C(=S)NC1c1cccc(Cl)c1 (configuration not stated),-0.02%
15,COc1ccc(NC(=O)CC(NC(C)c2ccccc2)C(=O)O)cc1 (configuration not stated),-1.77%
16,CC(=O)c1cc2c(cc1NC(=O)Cn1nc(-c3ccc(F)cc3)ccc1=O)OCO2,-0.49%
17,COc1ccc(-n2nnnc2SCC(=O)NCc2cccs2)cc1,0.22%
18,COc1ccc(-n2nnnc2-c2nc3ccccc3s2)cc1,14.4% (active)
19,COc1ccc(-n2nc3c(c2NC(=O)c2ccc(N4C(=O)CCC4=O)cc2)CSC3)cc1,0.18%
20,CCc1ccc(C2=CC(=O)CC(C)(C)C2=O)cc1,-0.98%
21,COc1ccccc1CCn1cnc(-c2ccccc2)c1C(C)C,2.18%

row,Compound,inhibition
1,C=CCn1c(CCNC(=O)c2cccs2)n[nH]c1=S,-0.83%
2,CC(NS(=O)(=O)c1ccc(Cl)cc1)C(=O)Nc1ccc2c(c1)OCCO2 (configuration not stated),0.53%
3,CCOC(=O)N1CCN(S(=O)(=O)c2ccc(-n3cnnn3)cc2)CC1,-0.23%
4,CCOC(=O)/C=C/c1ccccc1O,0.44%
5,O=C(N[C@H](Cc1ccccc1)C(=O)N1CCCN(Cc2cccs2)CC1)[C@H]1O[C@@H](n2ccc(=O)[nH]c2=O)[C@H](O)[C@@H]1O,-1.49%
6,CSc1ccc(Oc2cccc3c2S(=O)(=O)N([C@H](C)c2ccccc2)C[C@@H](COCc2ccccc2)O3)cc1C,-0.66%
7,COC(=O)C1=C(C)N(Cc2cccc(C(F)(F)F)c2)C(=NCc2ccccc2)NC1c1ccc(Cl)cc1 (configuration not stated),-1.36%
8,Cn1c(=S)sc2ccc3ccccc3c21,14.2% (active)
9,COCCCNc1nc2c(-c3cccc(C(F)(F)F)c3)nnn2c2ccccc12,0.39%
10,COC(=O)[C@]12C[C@H](CC(=O)NCc3ccc(OC)c(OC)c3)C(=O)N(Cc3ccccc3)C1=C[C@H](C(C)C)O[C@@H]2C1CC1,-0.45%
11,O=C(NN=Cc1ccco1)C(=O)Nc1ccc(Cl)c([N+](=O)[O-])c1,-2.26%
12,COC(=O)[C@H](CC(C)C)NS(=O)(=O)c1c(F)cccc1F,-2.8%
13,Cc1ccccc1C(=O)N[C@H](C(=O)N1CCC[C@H]1C(=O)NCc1ccccc1)C(C)C,-2.77%
14,CCc1ccc(NC(=O)CSc2nnc(-c3cnccn3)n2Cc2ccco2)cc1,14.2% (active)
15,Nc1ncnc2c1ncn2[C@@H]1O[C@H](C(=O)N[C@@H](CCc2ccccc2)C(=O)NCC(=O)N2CCOCC2)[C@@H](O)[C@H]1O,-1.35%
16,COC(=O)C(C(=O)OC)c1ccccc1NS(=O)(=O)c1cccc2ccccc12,0.18%
17,Nc1nc2c(ncn2[C@@H]2O[C@H](C(=O)N[C@@H](Cc3ccccc3)C(=O)NCc3ccccc3)[C@@H](O)[C@H]2O)c(=O)[nH]1,0.08%
18,O=C1C(=O)N(CCCN2CCOCC2)C(c2ccc([N+](=O)[O-])cc2)/C1=C(\O)c1ccc2c(c1)OCCO2 (configuration not stated),-1.43%
19,COc1ccc(CCNC(=O)CSc2nc(-c3ccc(OC)c(OC)c3)ccc2C#N)cc1,16% (active)
20,COc1ccccc1-c1ccc([C@@H]2C[C@H]3[C@H](CON3C)CN2S(=O)(=O)c2cc(Cl)cc(Cl)c2)cc1,-0.23%
21,COCCCN1C(=O)C(=O)/C(=C(/O)c2ccc3c(c2)CC(C)O3)C1c1cccnc1 (configuration not stated),3.22%

row,Compound,inhibition
1,CCCN1C(=O)c2[nH]nc(-c3ccccc3)c2C1c1ccccc1 (configuration not stated),-1.03%
2,COC(=O)Cc1nnn2c1[C@H](C)[C@H](c1ccccc1[N+](=O)[O-])OCC2,0.5%
3,COc1ccc(-c2c(C)nn3c(N4CCC(C(=O)N5CCCCC5)CC4)cc(C)nc23)cc1OC,30.3% (active)
4,CC1(C)Cc2ccccc2-c2[nH]c(=S)[nH]c(=O)c21,35% (active)
5,CN1CCCCC(NC(=O)C(C)(C)C)C1=O (configuration not stated),-1.72%
6,O=C(NCc1cccnc1)c1cccnc1Sc1ccc(Cl)cc1,0.54%
7,C=CC1=CCN(S(=O)(=O)C(C)(C)C)[C@@H]1CCO,0.76%
8,COc1ccc(-c2csc(NC(=O)c3ccc(N4C(=O)CCC4=O)cc3)n2)cc1OC,8.78% (active)
9,CCCCNc1cccc2c1S(=O)(=O)N[C@@H](C)CO2,-0.83%
10,OC(c1nnc(-c2ccccc2)o1)c1cccs1 (configuration not stated),-1.12%
11,N#Cc1c(-c2cccs2)nc(SCC(=O)c2ccc(Br)cc2)[nH]c1=O,23.5% (active)
12,C=CCOc1cccc(C2C(C(=O)c3ccc(C)o3)=C(O)C(=O)N2c2nnc(C)s2)c1 (configuration not stated),2.85%
13,CCCCCCCCN1C(=O)[C@@H](CC(=O)N2CCN(C(=O)OCC)CC2)C[C@@]2(C(=O)OC)C1=C[C@H](C1CCCC1)O[C@@H]2C,-1.72%
14,COC(=O)[C@]12C[C@H](CC(=O)NCc3ccc(C)o3)C(=O)N(CCC3=CCCCC3)C1=C[C@H](C(C)(C)C)O[C@@H]2C,-1.11%
15,CCOC(=O)c1c(C)[nH]c(C(=O)OCC(=O)c2ccc(OC)cc2OC)c1C,9.16% (active)
16,Cc1ccccc1OCC(=O)Nc1nc(C)c(C(=O)N(C)C)s1,0.64%
17,COCCNC(=O)c1cc2c(Br)ccc(Br)c2nc1N,9.73% (active)
18,COC(=O)[C@]12C[C@H](CC(=O)NCCCCc3ccccc3)C(=O)N(Cc3ccc4c(c3)OCO4)C1=C[C@H](C(C)(C)C)O[C@@H]2C,1.2%
19,O=C(N[C@H](C(=O)N1CCC[C@H]1C(=O)NCCc1ccccc1Cl)c1ccccc1)c1ccccc1,1.57%
20,O=C(COC(=O)c1ccc2c(c1)OCCO2)NCc1ccccc1Cl,9.13% (active)
21,COCc1[nH]nc2c1C(c1ccccc1)N(c1ccccc1)C2=O (configuration not stated),0.32%

row,Compound,inhibition
1,CC(=O)Nc1ccc(S(=O)(=O)N2CCN(S(=O)(=O)c3cccs3)CC2)cc1,1.11%
2,CC(=O)c1sc2nc(SCC(=O)N3CCCCC3)[nH]c(=O)c2c1C,21.1% (active)
3,CCOc1ccc(C(=O)COC(=O)c2ccc(-n3cnnn3)cc2)cc1,11.4% (active)
4,CCC(C)C(=O)Nc1cc([N+](=O)[O-])ccc1Cl (configuration not stated),-4.15%
5,C=CCn1c(SCC(=O)Nc2ccc(NC(C)=O)cc2)nc2sc(C)c(C)c2c1=O,1.19%
6,CCCNC(=O)CSc1nc(Cc2ccccc2)nc2ccccc12,0.37%
7,CCCCNC(=O)CSc1nc2n[nH]c(C)c2c(=N)n1-c1cccc(Cl)c1C,20.8% (active)
8,CCOC(=O)c1ccc(NC(=O)Cn2cnc3cc(C)c(C)cc32)cc1,-1.34%
9,S=c1[nH]c2ccccc2c2ccccc12,41.9% (active)
10,O=C(CSc1nc(C2CC2)nc2ccccc12)Nc1ccc2c(c1)OCCO2,-1.48%
11,COC(=O)C1=C(C)N(Cc2ccc(C(F)(F)F)cc2)C(=NCc2ccc(C(F)(F)F)cc2)NC1c1cccc(Cl)c1 (configuration not stated),-0.79%
12,N#Cc1ccc(OCCCN2CCC(C(O)(c3ccccc3)c3ccccc3)CC2)c(F)c1,1.27%
13,CC1(C)Cc2ccccc2/C(=C/C(=O)c2ccccc2)N1,0.12%
14,CCN(CC)CCNC(=O)c1ccc(NS(=O)(=O)c2ccc3c(c2)OCCO3)cc1,-1.11%
15,CCOC(=O)CNC(=O)N(C)[C@H]1C[C@H]2c3[nH]c4c(-c5ccc6c(c5)OCO6)cccc4c3CCN2C(=O)[C@H]1[C@H](C)O,-0.88%
16,C=CCN1C(=O)N(Cc2ccccc2)c2ccccc2S1(=O)=O,-0.26%
17,N#CC1=C(N)Oc2[nH]c(=S)[nH]c(=O)c2C12C(=O)Nc1ccccc12 (configuration not stated),-2.89%
18,Cc1cc(OC(=O)NCCc2ccc(F)cc2)ccc1F,0.4%
19,CC(C)CNc1cccc2c1S(=O)(=O)N[C@H](C)CO2,-0.69%
